# In PubChem BioAssay (EPA / NIEHS):
# Records with an inconclusive call do not appear. The source made the active and inactive calls. The calls were made as follows: active = hit-call score of the fitted dose curve at least 0.9, where 1 is the maximum; inconclusive = response in the unintended direction; inactive = score below 0.9.
# How the values were obtained:
# [1] = biological target: rat Serotonin, 5-Hydroxytryptamine Receptor (5HT), Non-Selective Binding, Htr1a (gene 24473) (UniProt P19327); test: NVS_GPCR_r5HT_NonSelective: NovaScreen (NVS) G Protein-Coupled Receptor Assay for rat Serotonin, 5-Hydroxytryptamine Receptor (5HT), Non-Selective Binding (AID 2283295)
# Sequence of rat Serotonin, 5-Hydroxytryptamine Receptor (5HT), Non-Selective Binding, Htr1a (gene 24473) (P19327 whole entry, looked up): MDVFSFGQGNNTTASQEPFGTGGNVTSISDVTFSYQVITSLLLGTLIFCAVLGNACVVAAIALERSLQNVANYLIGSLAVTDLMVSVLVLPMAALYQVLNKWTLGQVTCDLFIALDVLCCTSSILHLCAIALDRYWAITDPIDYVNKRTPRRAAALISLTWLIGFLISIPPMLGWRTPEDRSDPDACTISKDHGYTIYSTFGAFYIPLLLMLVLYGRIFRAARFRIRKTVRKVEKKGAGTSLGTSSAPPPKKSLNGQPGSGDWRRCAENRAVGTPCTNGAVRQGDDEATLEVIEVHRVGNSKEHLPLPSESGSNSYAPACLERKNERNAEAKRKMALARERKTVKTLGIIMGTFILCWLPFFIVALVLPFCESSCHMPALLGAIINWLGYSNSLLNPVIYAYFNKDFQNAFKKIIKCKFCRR
# Summary of the method: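 Rat cortex membrane preparation incubated 1 h with radioligand and test chemical; bound radioactivity counted after filtration. Screening began in duplicate at 25 uM with concentration-series follow-up; fitting relative to DMSO.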
# [2] = biological target: D(1A) dopamine receptor (Homo sapiens) (UniProt P21728); test: NVS_GPCR_hDRD1: NovaScreen (NVS) G Protein-Coupled Receptor Assay for human Dopamine Receptor D1 (DRD1) (AID 2283269)
# Sequence of D(1A) dopamine receptor (Homo sapiens) (P21728 whole entry, looked up): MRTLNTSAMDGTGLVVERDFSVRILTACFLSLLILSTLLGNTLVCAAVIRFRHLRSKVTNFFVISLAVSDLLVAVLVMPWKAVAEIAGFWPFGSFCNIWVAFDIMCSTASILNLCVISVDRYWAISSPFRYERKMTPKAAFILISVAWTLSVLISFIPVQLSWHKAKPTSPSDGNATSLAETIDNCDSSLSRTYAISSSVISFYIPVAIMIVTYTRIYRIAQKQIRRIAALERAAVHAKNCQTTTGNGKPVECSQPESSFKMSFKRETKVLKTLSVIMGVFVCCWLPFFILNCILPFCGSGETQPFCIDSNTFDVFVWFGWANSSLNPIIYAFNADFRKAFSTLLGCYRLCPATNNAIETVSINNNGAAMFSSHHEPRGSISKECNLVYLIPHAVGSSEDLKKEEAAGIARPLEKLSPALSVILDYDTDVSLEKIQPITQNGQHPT
# Summary of the method: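 Extracted HEK293 DRD1 is incubated 1 h with compound and a tritiated or iodinated radioligand, then filtered and counted. Screening runs 25 uM in duplicate with on-plate positive and negative controls.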
# [3] = biological target: Muscarinic acetylcholine receptor M2 (Homo sapiens) (UniProt P08172); test: NVS_GPCR_hM2: NovaScreen (NVS) G Protein-Coupled Receptor Assay for human Muscarinic, M2 Receptor (AID 2283273)
# Sequence of Muscarinic acetylcholine receptor M2 (Homo sapiens) (P08172 whole entry, looked up): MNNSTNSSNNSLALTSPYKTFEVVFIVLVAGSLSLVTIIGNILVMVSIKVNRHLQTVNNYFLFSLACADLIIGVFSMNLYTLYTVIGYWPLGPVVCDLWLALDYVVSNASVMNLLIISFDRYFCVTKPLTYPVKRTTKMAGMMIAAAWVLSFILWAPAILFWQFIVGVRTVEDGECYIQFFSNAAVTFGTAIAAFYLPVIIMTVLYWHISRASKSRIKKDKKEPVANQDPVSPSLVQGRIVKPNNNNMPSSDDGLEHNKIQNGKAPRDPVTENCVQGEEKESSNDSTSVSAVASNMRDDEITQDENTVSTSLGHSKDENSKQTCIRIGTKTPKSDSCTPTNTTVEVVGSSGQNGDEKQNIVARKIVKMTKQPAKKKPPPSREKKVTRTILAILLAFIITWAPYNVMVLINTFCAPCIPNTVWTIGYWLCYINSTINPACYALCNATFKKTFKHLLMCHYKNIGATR
# Summary of the method: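 Radioligand competition binding, cell-free, receptor from CHO; 1 h incubation; scintillation detection. Primary testing at 25 uM in duplicate.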
# [4] = biological target: human Neurokinin, NK2 Receptor, TACR2 (gene 6865) (UniProt P21452); test: NVS_GPCR_hNK2: NovaScreen (NVS) G Protein-Coupled Receptor Assay for human Neurokinin, NK2 Receptor (AID 2283278);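 also: actives reduce bound radioligand signal relative to DMSO baseline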
# Sequence of human Neurokinin, NK2 Receptor, TACR2 (gene 6865) (P21452 whole entry, looked up): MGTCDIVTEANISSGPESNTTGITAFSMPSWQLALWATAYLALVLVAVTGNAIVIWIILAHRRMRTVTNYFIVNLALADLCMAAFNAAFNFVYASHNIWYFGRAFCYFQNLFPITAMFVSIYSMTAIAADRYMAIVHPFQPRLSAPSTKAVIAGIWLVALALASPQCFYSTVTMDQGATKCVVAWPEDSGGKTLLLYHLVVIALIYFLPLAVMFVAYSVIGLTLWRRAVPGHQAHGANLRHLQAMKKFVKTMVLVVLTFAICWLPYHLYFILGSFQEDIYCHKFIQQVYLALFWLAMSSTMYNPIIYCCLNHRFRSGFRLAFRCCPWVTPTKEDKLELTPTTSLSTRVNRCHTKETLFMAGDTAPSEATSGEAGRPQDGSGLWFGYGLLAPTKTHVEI
# Summary of the method: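 Test chemicals displace a radioligand from receptor prepared from CHO cells in a cell-free format, read after 4 hours by scintillation counting on filters. Screening starts at 25 uM in duplicate, and active chemicals then go to concentration series.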
# [5] = biological target: Muscarinic acetylcholine receptor M3 (Homo sapiens) (UniProt P20309); test: NVS_GPCR_hM3: NovaScreen (NVS) G Protein-Coupled Receptor Assay for human Muscarinic, M3 Receptor (AID 2283272)
# Sequence of Muscarinic acetylcholine receptor M3 (Homo sapiens) (P20309 whole entry, looked up): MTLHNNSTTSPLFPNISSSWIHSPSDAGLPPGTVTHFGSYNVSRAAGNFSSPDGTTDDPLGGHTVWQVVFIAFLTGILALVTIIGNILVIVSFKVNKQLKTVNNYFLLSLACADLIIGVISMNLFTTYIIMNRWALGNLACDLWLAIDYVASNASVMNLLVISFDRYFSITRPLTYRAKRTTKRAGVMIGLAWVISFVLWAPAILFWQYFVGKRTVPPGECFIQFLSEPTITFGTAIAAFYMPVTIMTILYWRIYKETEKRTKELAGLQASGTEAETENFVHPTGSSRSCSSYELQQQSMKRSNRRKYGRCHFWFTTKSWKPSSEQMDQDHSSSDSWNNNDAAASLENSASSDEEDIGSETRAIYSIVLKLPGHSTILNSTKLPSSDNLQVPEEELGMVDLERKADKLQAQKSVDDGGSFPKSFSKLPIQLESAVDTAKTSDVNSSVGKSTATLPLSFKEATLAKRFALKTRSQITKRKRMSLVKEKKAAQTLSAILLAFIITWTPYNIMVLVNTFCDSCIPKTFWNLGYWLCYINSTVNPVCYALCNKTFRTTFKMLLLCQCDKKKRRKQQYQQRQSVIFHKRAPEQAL
# Summary of the method: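 Radioligand displacement binding on human M3 receptor in CHO-derived membranes, 1 h incubation, filter-based scintillation counting. Primary screen in duplicate at 25 uM; actives followed up in concentration series; loss of signal versus DMSO.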
# [6] = biological target: human Muscarinic, M4 Receptor, CHRM4 (gene 1132) (UniProt P08173); test: NVS_GPCR_hM4: NovaScreen (NVS) G Protein-Coupled Receptor Assay for human Muscarinic, M4 Receptor (AID 2283274)
# Sequence of human Muscarinic, M4 Receptor, CHRM4 (gene 1132) (P08173 whole entry, looked up): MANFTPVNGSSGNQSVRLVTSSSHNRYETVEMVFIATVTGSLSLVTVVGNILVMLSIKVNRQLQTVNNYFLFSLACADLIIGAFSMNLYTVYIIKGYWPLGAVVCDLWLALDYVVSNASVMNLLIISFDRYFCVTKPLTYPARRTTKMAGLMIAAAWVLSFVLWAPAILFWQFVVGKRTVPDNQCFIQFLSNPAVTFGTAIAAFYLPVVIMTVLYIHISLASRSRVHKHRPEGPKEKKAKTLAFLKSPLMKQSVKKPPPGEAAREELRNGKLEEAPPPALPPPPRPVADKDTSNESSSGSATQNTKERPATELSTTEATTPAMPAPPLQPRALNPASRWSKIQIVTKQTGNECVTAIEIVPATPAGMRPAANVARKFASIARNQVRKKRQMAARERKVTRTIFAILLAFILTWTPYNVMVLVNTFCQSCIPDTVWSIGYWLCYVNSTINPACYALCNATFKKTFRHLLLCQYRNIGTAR
# Summary of the method: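 Filter-based scintillation counting of radioligand bound to CHO-expressed human M4 preparations after 1 h; loss of signal fitted versus DMSO. Initial duplicate testing at 25 uM, concentration-response follow-up for actives.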
# [7] = biological target: human Opioid Receptor Delta 1 (Opiate D1), OPRD1 (gene 4985) (UniProt P41143); test: NVS_GPCR_hOpiate_D1: NovaScreen (NVS) G Protein-Coupled Receptor Assay for human Opioid Receptor Delta 1 (Opiate D1) (AID 2283280)
# Sequence of human Opioid Receptor Delta 1 (Opiate D1), OPRD1 (gene 4985) (P41143 whole entry, looked up): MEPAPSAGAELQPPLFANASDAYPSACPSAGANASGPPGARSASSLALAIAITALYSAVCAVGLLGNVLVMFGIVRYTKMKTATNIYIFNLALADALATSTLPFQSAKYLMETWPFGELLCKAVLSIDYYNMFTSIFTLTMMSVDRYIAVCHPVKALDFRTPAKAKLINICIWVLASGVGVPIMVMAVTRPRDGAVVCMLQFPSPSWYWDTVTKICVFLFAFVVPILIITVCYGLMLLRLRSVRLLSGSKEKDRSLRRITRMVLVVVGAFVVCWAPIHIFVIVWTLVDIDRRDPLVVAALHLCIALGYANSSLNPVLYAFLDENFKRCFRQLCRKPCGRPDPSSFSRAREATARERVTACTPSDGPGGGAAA
# Summary of the method: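 Membrane preparations from CHO cells bearing the human receptor were incubated 1 h with test chemical, and bound radioligand was counted after filtration. Actives from 25 uM duplicate screening were retested in concentration-response.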
# [8] = biological target: human Thromboxane A2 Receptor (TXA2), TBXA2R (gene 6915) (UniProt P21731); test: NVS_GPCR_hTXA2: NovaScreen (NVS) G Protein-Coupled Receptor Assay for human Thromboxane A2 Receptor (TXA2) (AID 2283282);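 also: actives reduce bound radioligand signal relative to DMSO baseline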
# Sequence of human Thromboxane A2 Receptor (TXA2), TBXA2R (gene 6915) (P21731 whole entry, looked up): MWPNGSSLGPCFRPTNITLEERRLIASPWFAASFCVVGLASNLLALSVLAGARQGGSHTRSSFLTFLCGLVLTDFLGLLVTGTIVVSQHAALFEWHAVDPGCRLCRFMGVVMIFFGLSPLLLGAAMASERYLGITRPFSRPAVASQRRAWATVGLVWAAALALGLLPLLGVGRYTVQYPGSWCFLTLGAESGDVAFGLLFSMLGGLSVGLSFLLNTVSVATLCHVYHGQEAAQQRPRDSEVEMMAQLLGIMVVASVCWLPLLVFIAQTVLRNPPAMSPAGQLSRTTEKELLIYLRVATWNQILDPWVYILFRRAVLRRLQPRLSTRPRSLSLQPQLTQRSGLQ
# Summary of the method: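 Biochem binding, human platelets, cell-free; competitive radioligand displacement; 1 h; filter radiodetection. 25 uM duplicate primary, conc. series secondary; DMSO neg. ctrl.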
# [9] = biological target: human Opioid Receptor Mu (Opiate Mu), OPRM1 (gene 4988) (UniProt P35372); test: NVS_GPCR_hOpiate_mu: NovaScreen (NVS) G Protein-Coupled Receptor Assay for human Opioid Receptor Mu (Opiate Mu) (AID 2283290);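 also: hits lower bound tracer signal versus DMSO meaning displacement of the ligand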
# Sequence of human Opioid Receptor Mu (Opiate Mu), OPRM1 (gene 4988) (P35372 whole entry, looked up): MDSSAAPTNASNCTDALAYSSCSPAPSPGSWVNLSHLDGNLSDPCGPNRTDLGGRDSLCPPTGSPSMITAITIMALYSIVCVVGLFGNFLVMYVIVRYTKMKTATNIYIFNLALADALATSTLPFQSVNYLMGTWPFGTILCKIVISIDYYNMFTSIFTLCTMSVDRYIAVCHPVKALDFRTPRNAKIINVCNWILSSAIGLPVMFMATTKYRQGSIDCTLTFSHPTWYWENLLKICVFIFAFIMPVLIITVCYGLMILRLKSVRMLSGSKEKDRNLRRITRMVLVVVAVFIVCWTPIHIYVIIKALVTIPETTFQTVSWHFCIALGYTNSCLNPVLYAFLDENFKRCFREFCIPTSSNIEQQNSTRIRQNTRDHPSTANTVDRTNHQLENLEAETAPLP
# Summary of the method: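 Here, radioligand binding to CHO-extracted receptor was measured after 2.5 h using filter-based scintillation detection. Initial single-concentration screening used 25 uM in duplicate with plate controls; confirmed actives went to concentration-response testing.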
# [10] = system: guinea pig Atrionatriuretic Peptide Receptor A (ANPA), gene 100135578; test: NVS_GPCR_gANPA: NovaScreen (NVS) G Protein-Coupled Receptor Assay for guinea pig Atrionatriuretic Peptide Receptor A (ANPA) (AID 2283291)
# Summary of the method: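 Displacement of specific radioligand from guinea pig cerebellum membranes was read by scintillation after 1 h. A duplicate single-point screen at 25 uM was followed by a concentration series up to 50 uM, analysed relative to DMSO.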
# [11] = system: 5-hydroxytryptamine receptor 2C (pig); test: NVS_GPCR_p5HT2C: NovaScreen (NVS) G Protein-Coupled Receptor Assay for pig Serotonin, 5-Hydroxytryptamine Receptor 2C (5HT2C) (AID 2283288)
# Summary of the method: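 Radioligand displacement on membranes from pig choroid plexus, detected by filter scintillation counting after 1 h. Tested first at a single 25 uM in duplicate, then in concentration-response for actives; DMSO served as baseline.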
# [12] = biological target: mouse Cholecystokinin, CCK2 Receptor (CCKB), Cckbr (gene 12426) (UniProt P56481); test: NVS_GPCR_mCKKBCentral: NovaScreen (NVS) G Protein-Coupled Receptor Assay for mouse Cholecystokinin, CCK2 Receptor (CCKB) (AID 2283293)
# Sequence of mouse Cholecystokinin, CCK2 Receptor (CCKB), Cckbr (gene 12426) (P56481 whole entry, looked up): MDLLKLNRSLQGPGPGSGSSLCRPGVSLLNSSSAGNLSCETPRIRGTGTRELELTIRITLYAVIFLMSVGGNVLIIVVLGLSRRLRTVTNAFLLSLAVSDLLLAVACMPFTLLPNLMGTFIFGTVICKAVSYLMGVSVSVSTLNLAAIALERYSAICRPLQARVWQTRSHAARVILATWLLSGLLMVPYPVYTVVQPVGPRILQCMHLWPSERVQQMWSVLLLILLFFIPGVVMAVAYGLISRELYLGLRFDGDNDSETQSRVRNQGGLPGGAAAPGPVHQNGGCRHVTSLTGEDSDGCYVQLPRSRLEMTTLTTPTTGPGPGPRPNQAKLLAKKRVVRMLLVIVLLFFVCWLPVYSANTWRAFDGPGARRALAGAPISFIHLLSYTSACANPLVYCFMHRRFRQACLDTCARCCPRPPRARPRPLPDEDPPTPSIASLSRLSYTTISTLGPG
# Summary of the method: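 Mouse forebrain membrane preparation incubated 2 h with chemical and radioligand; bound radioactivity counted after filtration. Single-concentration duplicate screen at 25 uM, then concentration series to 50 uM max for hits, DMSO as baseline.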
smiles,measurement,setting,value
Cc1ccc([N+](=O)[O-])cc1C,outcome,[1],inactive
CC(C)Nc1ccc(Nc2ccccc2)cc1,AC50,[2],25 µM (active)
same,AC50,[3],2.71 µM (active)
same,AC50,[4],20 µM (active)
Oc1ccccc1Br,outcome,[2],inactive
CCOP(=S)(Oc1ccc([N+](=O)[O-])cc1)c1ccccc1 (stereo not given),outcome,[2],inactive
same,outcome,[5],inactive
same,outcome,[6],inactive
O=C(O)C1C(C(=O)O)C2(Cl)C(Cl)=C(Cl)C1(Cl)C2(Cl)Cl (stereo not given),outcome,[7],inactive
CC(C)(C)OOC(C)(C)C,outcome,[3],inactive
same,outcome,[7],inactive
COP(N)(=S)OC,outcome,[2],inactive
N#Cc1ccc(O)cc1,outcome,[8],inactive
c1cc2c3c(cccc3c1)CC2,outcome,[9],inactive
O=S1(=O)OCC2C(CO1)C1(Cl)C(Cl)=C(Cl)C2(Cl)C1(Cl)Cl (stereo not given),outcome,[4],inactive
O=[N+]([O-])c1ccccc1,outcome,[10],inactive
OCC1CO1 (stereo not given),outcome,[9],inactive
Cc1cc(C)c(C(=O)P(=O)(c2ccccc2)c2ccccc2)c(C)c1,AC50,[4],0.367 µM (active)
CSC(C)(C)C=NO,outcome,[2],inactive
same,outcome,[3],inactive
same,outcome,[4],inactive
same,outcome,[7],inactive
same,outcome,[8],inactive
same,outcome,[9],inactive
Cc1ccc(O)cc1C,AC50,[11],21.1 µM (active)
same,outcome,[9],inactive
CCC(C)(C)c1ccc(O)cc1,outcome,[3],inactive
same,AC50,[9],6.43 µM (active)
same,outcome,[12],inactive
Cc1ccc2c(c1N)C(=O)c1ccccc1C2=O,outcome,[8],inactive
